For 33 compounds, Potency results are on record in PubChem BioAssay AID1845226 (National Center for Advancing Translational Sciences (NCATS), 2023).

Molecules are shown by their SMILES. Results filed as inconclusive are left out. Where a call stands in place of a potency, no number is given. The source made the active and inactive calls. Calls come from the whole dose curve; as a rule, active = well fitted inhibition curve with a large enough effect; inconclusive = small, poorly fitted or top-dose-only effect; inactive = no such curve, though single readings can be large or run the other way.
Potency is the fitted concentration of half-maximal effect.

The experiment is described as follows: Confirmatory fluorescence-based thiol-reactive (MSTI) qHTS assay for identification of artifact compounds. As to conditions: MSTI thiol-reactivity probe, 1 h; series mostly up to 39.2 µM. A digest of the protocol: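 Fluorescence read-out (excitation 525 nm, emission 598 nm) tracks loss of the thiol probe MSTI, used at 4 uM in PBS buffer at pH 7.4. Test compounds are incubated 1 h at room temperature.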
(In general: In qHTS, concentration-response curves come from the screen itself.)
For `CCCS(=O)(=O)N1CCCC(C(=O)NCCCOC)C1` (stereo not drawn), the Potency entry was “inactive”.

In the case of `CCOc1ccc(NC(=O)c2cnc(Nc3ccccc3OC)c3ccccc23)cc1`, the Potency result is “inactive”.

For the compound `Cc1ccc(NC(=O)NCC2CCN(Cc3cccc(Cl)c3)CC2)cc1Cl`, the Potency result was “inactive”.

Consider `Fc1ccc2c(c1)-c1nc(-c3ccccc3)cc(-c3ccccc3)c1CO2`, for which the Potency result is “inactive”.

On to `Cc1ccc2cccc(NC(=O)c3ccc(-c4cccc([N+](=O)[O-])c4)o3)c2n1`, for which the Potency result is “inactive”.

As to `O=C(NCc1ccccc1)C1(C(F)(F)F)C/C(=C\CCO)CCCO1` (stereo not drawn), the Potency entry is “inactive”.

In the case of `COc1ccc(CNC(=O)c2cc3sccc3n2Cc2ccc(C)cc2)cc1`, the Potency entry is “inactive”.

For `Cc1cc(C)cc(-n2c(SCC(=O)N3CCCCCC3)nc3c([nH]c4ccccc43)c2=O)c1`, the Potency result was “inactive”.

With `O=C(O)Cc1cc(I)c(Oc2cc(I)c(O)c(I)c2)c(I)c1`, the Potency entry is “inactive”.

With `COC(=O)c1cc(NC(=O)c2ccc3c(c2)NC(=O)c2ccccc2S3)cc(C(=O)OC)c1`, the Potency entry is “inactive”.

Consider `O=C(/C=C/c1ccc(O)c(O)c1)OC1C[C@](O)(C(=O)O)C[C@@H](O)[C@H]1O` (stereo partly drawn), for which the Potency result was “inactive”.

Take `C=Cc1ccc(Cn2c(C)c(CNCc3cccc(Br)c3)c(C(=O)O)c2C)cc1`: the Potency entry is “inactive”.

Regarding `COc1ccc(C(=O)NCC(=O)OCC(=O)c2cccc3ccccc23)cc1`, the Potency entry was “inactive”.

For the compound `COc1ccc(CNC(=O)c2nnn(CC(=O)Nc3cc(C)cc(C)c3)c2N)cc1`, the Potency result was “inactive”.

On to `COc1ccc(-c2cc3ccc(O)c(CN4CCOCC4)c3oc2=O)cc1OC`, for which the Potency entry was “inactive”.

For `CC/C=C/C/C=C/C/C=C/CCCCCCCC(=O)OCC`, the Potency result was “inactive”.

For the compound `COc1ccc(-c2oc3cc(O[C@@H]4OC(CO)C(O)C(O)C4O)c(OC)c(O)c3c(=O)c2OC)cc1O` (stereo partly drawn), the Potency result was “inactive”.

In the case of `Cc1cc(C)cc(NC(=O)C(CC(C)C)NC(=O)C2CCCCC2)c1` (stereo not drawn), the Potency result is “inactive”.

Take `COc1ccc(-c2[nH]ncc2C(=O)NCc2cccc(OC)c2)cc1`: the Potency entry was “inactive”.

Regarding `COc1ccc(C2=NN(CCC(=O)NCCc3ccccc3)C(=O)CC2)cc1`, the Potency result was “inactive”.

In the case of `COc1ccc(CCn2c3c(c(=O)[nH]c2=S)CN(C(C)C)CN3)cc1OC`, the Potency entry was “inactive”.

Regarding `COc1ccc2oc(=O)cc(CN3CCN(C(=O)c4ccccc4F)CC3)c2c1`, the Potency result was “inactive”.

As for `Cc1ccc(NC(=O)CCn2cccn2)cc1Cl`, the Potency result is “inactive”.

With `COc1cc2c(C(=O)N3CCN(c4ccc(F)cc4)CC3)cn(CC(C)C)c(=O)c2cc1OC`, the Potency result is “inactive”.

Consider `COc1cc(NC(=O)c2ccc(C)cc2)ccc1NC(=O)c1cc2ccccc2o1`, for which the Potency entry is “inactive”.

As to `Cc1cc(C(=O)N2CCN(c3cccc(Cl)c3)CC2)c2c(C)nn(-c3ccccc3Cl)c2n1`, the Potency result was “inactive”.

As to `CCCCOc1ccc(C2C(=O)N(C3CCCCC3)CC(=O)N2CCCC)cc1` (stereo not drawn), the Potency entry is “inactive”.

Turning to `CCOC(=O)c1sc2cccc(F)c2c1S(=O)(=O)NCc1ccccc1Cl`, the Potency entry is “inactive”.

For `CC(C)=CCC/C(C)=C/C=O`, the Potency entry is “inactive”.

On to `O=S(=O)(O)c1ccc(N=Nc2c(O)ccc3cc(S(=O)(=O)O)ccc23)cc1`, for which the Potency was 6.12 µM (active).

For `Oc1c(C(c2ccccc2F)N2CCN(Cc3ccccc3)CC2)sc2nc(-c3ccco3)nn12` (stereo not drawn), the Potency entry is “inactive”.

On to `Cc1ccccc1C(=O)N1CCc2cc(-c3nc(NC(=O)Cc4ccccc4)sc3C)ccc21`, for which the Potency result was “inactive”.

`Cc1c(C(=O)Nc2ccc(-n3c(C)nc4ccccc4c3=O)cc2)cccc1[N+](=O)[O-]`: the Potency entry is “inactive”.
